In the library only some 21% were active in any assay of this set; here they are far more common.
TDP1 cell noCPT = qHTS for Inhibitors of human tyrosyl-DNA phosphodiesterase 1 (TDP1): qHTS in cells in absence of CPT; DT40 Tdp1-/- hTDP1 cells, no CPT, ATP luminescence, 48 h; Potency, µM (doses to about 46.2 µM), actives largely listed as inhibitors; actives 15% (n = 420,000); AID 686978, 2013; further: nearly all actives have a fitted effect of over 55% in size
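Luminescent ATP content (CellTiter-Glo) served as the growth readout. Knockout chicken DT40 cells expressing human TDP1 were exposed to compounds without camptothecin for a minimum 48 hr at 37 °C.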
IL-1B inflam inh = qHTS for Inhibitors of Inflammasome Signaling: IL-1-beta AlphaLISA Primary Screen; activity change, % at 57.5 µM; THP-1 LPS/ATP IL-1B secretion, AlphaLISA, 16 h; stronger effect = lower value; AID 743279, 2014; actives 4.7% (n = 360,000); in the data active means activity change below about -50%; inconclusive means mostly about -30% to -49%
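Secreted IL-1B measured by AlphaLISA bead assay after 16 h compound exposure of THP-1 cells; compounds (final up to 57.5 uM) added 1 h before LPS (250 ng/mL) and ATP (1.25 mM) stimulation; lower signal means less secretion.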
DT40 TDP1 CPT = qHTS for Inhibitors of human tyrosyl-DNA phosphodiesterase 1 (TDP1): qHTS in cells in presence of CPT; actives 12% (n = 420,000); chicken DT40 Tdp1-/-;hTDP1 cells + 20 nM CPT, ATP luminescence, 48 h; Potency, µM (highest dose often 46.2 µM), most hits filed as inhibitors; further: nearly all actives have a fitted effect of over 55% in size
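Chicken DT40 Tdp1-/- cells stably complemented with human TDP1 were seeded at 400 cells/well in medium containing 20 nM camptothecin, exposed to pin-transferred compounds, and grown at 37 °C for at least 48 hr. Viability was read as ATP luminescence.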
ClpP mod = qHTS Assay for Activators of ClpP; ATP-dependent Clp protease proteolytic subunit (Bacillus subtilis (strain 168)), P80244; purified B. subtilis ClpP, FRET peptide cleavage, 20 min; Potency, µM (highest dose often 57.5 µM); actives 1.9% (n = 340,000); AID 651965, 2013; active means well fitted falling curve with a large enough effect; inconclusive means small, poorly fitted or top-dose-only effect; inactive means no such curve, though single readings can be large or run the other way; further: the source files actives as falling curves though it sought activators and does not explain the sign; nearly all actives have a fitted effect of over 65% in size
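Buffer: 100 mM Tris/HCl pH8, 100 mM KCl, 0.05% low protease BSA, 2.5% glycerol, 0.01% Tween-20. ClpP 10 microg/mL final; 20 min RT; delta FRET normalized to ADEP and DMSO controls.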
DRD3 agonist = qHTS of D3 Dopamine Receptor Agonist: qHTS | D3R DiscoveRx beta-arrestin cells, luminescence, 90 min | actives 0.58% (n = 410,000) | max activation, %; in the data active means max activation above about 30%
Target sequence (P35462 whole entry, looked up): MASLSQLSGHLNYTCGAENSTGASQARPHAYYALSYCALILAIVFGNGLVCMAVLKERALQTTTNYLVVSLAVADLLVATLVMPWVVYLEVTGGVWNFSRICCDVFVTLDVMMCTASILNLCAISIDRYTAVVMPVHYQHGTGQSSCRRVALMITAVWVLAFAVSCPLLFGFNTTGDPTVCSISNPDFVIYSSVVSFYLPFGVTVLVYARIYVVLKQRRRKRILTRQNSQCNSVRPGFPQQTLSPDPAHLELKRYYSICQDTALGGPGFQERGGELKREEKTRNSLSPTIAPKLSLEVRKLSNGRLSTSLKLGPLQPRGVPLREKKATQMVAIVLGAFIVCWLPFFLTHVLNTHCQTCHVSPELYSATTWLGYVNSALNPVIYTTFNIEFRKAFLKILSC
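Agonist-mode cell screen: cells plated at 1500/well and incubated overnight at 37 °C, then exposed to library compounds for 90 min at 37 °C. Detection reagent was added for 30–60 min at room temperature, and luminescence was read.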
DRD3 antagonist = qHTS of D3 Dopamine Receptor Antagonist: qHTS; AID 652054, 2013; max response, negative = inhibition, %; D3R cells, DiscoveRx beta-arrestin luminescence, antagonist mode; stronger effect = lower value; actives 2.5% (n = 360,000); D(3) dopamine receptor (Homo sapiens), P35462; in the data active means max response below about -50%; inconclusive means no clear call, values can overlap the other calls
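Cells expressing the human receptor were seeded at 1500 cells/well, incubated overnight at 37 degrees C in 5% CO2, then exposed to library compounds with dopamine controls for 90 minutes at 37 degrees C before luminescent detection.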
Each line names hits and unclear results; the compound was inactive in the other large screens; ! = not active in a repeat. Unless noted, the call rests on the fitted dose curve; in most records, active means well fitted inhibition curve with a large enough effect; inconclusive means small, poorly fitted or top-dose-only effect; inactive means flat fitted curve, though single readings scatter.

COc1ccc(CCNC(=O)CCCn2c(=O)c3ccccc3n(Cc3ccccc3)c2=O)cc1OC	TDP1 cell noCPT 16µM, DT40 TDP1 CPT inconclusive (no result: IL-1B inflam inh, DRD3 antagonist)
COc1ccc(CN2CCOc3ccc(C(O)c4cccnc4)cc3C2)c(F)c1 (stereo unspecified)	TDP1 cell noCPT inconclusive (no result: IL-1B inflam inh, ClpP mod, DRD3 agonist, DRD3 antagonist)
COc1cc(/C=C2\C(=O)N(c3ccc(NC(C)=O)cc3)N=C2c2ccccc2)ccc1O	none
Cc1ccc(N)cc1O	TDP1 cell noCPT 6.9µM!, DT40 TDP1 CPT 7.7µM!
Cc1cc(S(=O)(=O)Nc2ccc(N(C)C)cc2)c(C)s1	TDP1 cell noCPT inconclusive, DT40 TDP1 CPT inconclusive
CC(=O)Nc1ccc(NC2CCCCC2NS(=O)(=O)c2ccccc2)cc1 (stereo unspecified)	none
COc1ccc([N+](=O)[O-])cc1NC(=S)Nc1ccccc1	none
COC(=O)c1ccc(Cl)c(NC(=O)CN(c2ccccc2)S(=O)(=O)c2ccc(OC)cc2)c1	TDP1 cell noCPT 16µM, DT40 TDP1 CPT inconclusive
CC(C)c1ccc(O)c(NC(=O)c2ncn[nH]2)c1	none
CCOc1ccccc1NC(=O)COc1ccc2ccc(=O)oc2c1	none (no result: ClpP mod)
Cc1ccc(CN2CC(C(=O)N3CC=C(c4ccccc4)CC3)CC2=O)cc1 (stereo unspecified)	TDP1 cell noCPT inconclusive, DT40 TDP1 CPT inconclusive
Cc1cc(C)nc(/N=C(/NC(=O)c2ccccc2)Nc2ccccc2)n1	none
Cc1cc(OCC(O)CN2CCc3ccccc3C2)ccc1Cl (stereo unspecified)	TDP1 cell noCPT inconclusive, IL-1B inflam inh -62, DRD3 antagonist -98 (no result: ClpP mod)
CCc1ccc2nc(/N=C(\N)NC(=O)c3ccccc3)nc(C)c2c1	TDP1 cell noCPT 16.4µM, DT40 TDP1 CPT inconclusive
Cc1ccc(C2=NN(C(=O)CCC(=O)O)C(c3cccc([N+](=O)[O-])c3)C2)cc1 (stereo unspecified)	DRD3 antagonist -58 (no result: ClpP mod)
COc1ccc(-c2cc(C(=O)N3CC4(C)CC3CC(C)(C)C4)no2)cc1 (stereo unspecified)	TDP1 cell noCPT inconclusive, IL-1B inflam inh -53, DT40 TDP1 CPT inconclusive
CC(=O)N(O)c1ccc(C=Cc2ccccc2)cc1	TDP1 cell noCPT 0.411µM, DT40 TDP1 CPT 2.06µM, ClpP mod inconclusive
Cc1cc(C)c2nc(/N=C(\N)NC(=O)c3ccccc3)nc(C)c2c1	TDP1 cell noCPT 16.4µM
O=c1[nH]c(=S)c2ncn(-c3ccccc3)c2[nH]1	DRD3 antagonist inconclusive (no result: ClpP mod)
COc1ccccc1NS(=O)(=O)c1cc(NC(=O)CNC(=O)c2ccccc2)ccc1C	none
CC(C)n1nnnc1SCC(=O)N1CCN(Cc2ccc3c(c2)OCCO3)CC1	none
CCN(CC)C(=O)C1=C(C)N(CCC2=CCCCC2)C(=O)C(CC(=O)NCCCN(C)C)C1 (stereo unspecified)	none
COc1ccc(NC(=O)N2CCCCCC2)cc1OC	none
O=C1CC(Sc2ccc(Cl)cc2)C(=O)N1c1ccc2c(c1)OCCO2 (stereo unspecified)	TDP1 cell noCPT 15µM, DT40 TDP1 CPT 2.9µM (no result: IL-1B inflam inh, ClpP mod)
O=C(Nc1ccccc1)OC[C@@H]1C=CS(=O)(=O)N1Cc1ccc(Br)cc1	TDP1 cell noCPT inconclusive, IL-1B inflam inh -68, DT40 TDP1 CPT inconclusive

Screening results (PubChem)
